Where “and” joins values, the source holds several entries; their conditions need not be identical. Equal values may be shown once. In all, about 5,500 compounds went through this assay and about 2,000 (36%) were called active. Not shown: some 18% with an inconclusive outcome. Rule as the data show it: active = normalized growth mostly below about 0.91 (no sharp cut-off); inconclusive = no clear call, values can overlap the other calls; inactive = mostly above about 0.92. The list shows a part of the results.
Test: chemical genetic growth profiling, strain panel (AID 1159580);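 also: tested at 20 µM; growth read once vehicle control cultures reached saturation at 30 °C; 1 = growth at the plate median or of vehicle wells; lower values mean less growth of the strain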
Conditions: S. cerevisiae deletion strains, growth OD

Measured: normalized growth

COc1cc2c(cc1OC)Cc1cc(OC)c(OC)cc1Cc1cc(OC)c(OC)cc1C2
inactive: locus YAL021C, strain ccr4, active compounds read low 1.03 | locus YAL026C, strain drs2, active compounds read low 1.04 | locus YAL030W, strain snc1, active compounds read low 1.03 | locus YBL061C, strain skt5, active compounds read low 1.03 | locus YBR009C, strain hhf1, active compounds read low 1.03 | locus YBR021W, strain FUR4, active compounds read low 1.02 | locus YBR023C, strain chs3, active compounds read low 1.03 | locus YBR171W, strain sec66, active compounds read low 1.05 | locus YBR229C, strain ROT2, active compounds read low 1.02 | locus YBR231C, strain swc5, active compounds read low 1.04 | locus YBR279W, strain paf1, active compounds read low 1.02 | locus YCL011C, strain gbp2, active compounds read low 1.04 | locus YCL016C, strain dcc1, active compounds read low 1.03 | locus YCL029C, strain bik1, active compounds read low 1.02 | locus YCL061C, strain MRC1, active compounds read low 1.02 | locus YCL069W, strain vba3, active compounds read low 1.02 | locus YCR088W, strain abp1, active compounds read low 1.02 | locus YDL005C, strain med2, active compounds read low 1.03 | locus YDL035C, strain GPR1, active compounds read low 1.01 | locus YDL040C, strain nat1, active compounds read low 1.05 | locus YDL074C, strain BRE1, active compounds read low 1.03 | locus YDL101C, strain DUN1, active compounds read low 1.02 | locus YDL134C, strain PPH21, active compounds read low 1.02 | locus YDL185W, strain tfp1, active compounds read low 1.02 | locus YDL192W, strain arf1, active compounds read low 1.05 | locus YDR001C, strain nth1, active compounds read low 1.02 | locus YDR069C, strain doa4, active compounds read low 1.04 | locus YDR101C, strain arx1, active compounds read low 1.07 | locus YDR137W, strain rgp1, active compounds read low 1.08 | locus YDR150W, strain NUM1, active compounds read low 0.978 | locus YDR159W, strain sac3, active compounds read low 1.05 | locus YDR162C, strain NBP2, active compounds read low 1.03 | locus YDR195W, strain ref2 1.01 | locus YDR297W, strain sur2, active compounds read low 1.03 | locus YDR318W, strain mcm21, active compounds read low 1.02 | locus YDR334W, strain swr1, active compounds read low 1.02 | locus YDR335W, strain msn5, active compounds read low 1.03 | locus YDR388W, active compounds read low 1.03 | locus YDR392W, strain spt3, active compounds read low 0.993 | locus YDR502C, strain sam2, active compounds read low 1.03 | locus YEL003W, strain gim4, active compounds read low 1.04 | locus YEL037C, strain rad23, active compounds read low 1.02 | locus YEL061C, strain CIN8 (second series), active compounds read low 1.03 | locus YEL061C, strain CIN8, active compounds read low 1.01 | locus YER015W, strain faa2, active compounds read low 1.03 | locus YER016W, strain bim1, active compounds read low 1.02 | locus YER110C, active compounds read low 1.03 | locus YER111C, strain swi4, active compounds read low 1.03 | locus YER155C, strain BEM2 (second series), active compounds read low 1.03 | locus YER155C, strain BEM2, active compounds read low 1.01 | locus YER167W, strain BCK2, active compounds read low 1.01 | locus YFR010W, strain ubp6, active compounds read low 1.05 | locus YGL078C, strain dbp3, active compounds read low 1.03 | locus YGL086W, strain mad1, active compounds read low 0.979 | locus YGL167C, strain pmr1, active compounds read low 1.04 | locus YGL173C, strain kem1, active compounds read low 1.04 | locus YGL227W, strain vid30, active compounds read low 1.04 | locus YGL240W, strain doc1, active compounds read low 1.03 | locus YGL248W, strain PDE1, active compounds read low 1.02 | locus YGL253W, strain hxk2, active compounds read low 1.02 | locus YGR078C, strain PAC10, active compounds read low 1.02 | locus YGR135W, strain pre9, active compounds read low 1.06 | locus YGR252W, strain gcn5, active compounds read low 1.05 | locus YHR013C, strain ard1, active compounds read low 1.05 | locus YHR027C, strain rpn1, active compounds read low 1.04 | locus YHR030C, strain SLT2, active compounds read low 1.01 and 1.02 | locus YHR079C, strain IRE1 (second series), active compounds read low 1.02 | locus YHR079C, strain IRE1, active compounds read low 1.06 | locus YHR094C, strain hxt1, active compounds read low 1.03 | locus YHR129C, strain ARP1, active compounds read low 1.01 | locus YHR142W, strain chs7, active compounds read low 1.03 | locus YHR200W, strain rpn10, active compounds read low 1.03 | locus YIL066C, strain RNR3, active compounds read low 1.01 | locus YIL073C, strain SPO22, active compounds read low 1.04 | locus YIL125W, strain kgd1, active compounds read low 1.04 | locus YIR030C, strain dcg1, active compounds read low 1.02 | locus YJL092W, strain hpr5, active compounds read low 1.03 | locus YJL095W, strain BCK1 (second series), active compounds read low 1.02 | locus YJL095W, strain BCK1, active compounds read low 1.02 and 1.03 | locus YJL115W, strain asf1, active compounds read low 1.04 | locus YJL129C, strain trk1, active compounds read low 1.05 | locus YJL134W, strain LCB3, active compounds read low 0.998 | locus YJL154C, strain vps35, active compounds read low 1.01 | locus YJL164C, strain tpk1, active compounds read low 1 | locus YJL166W, strain qcr8, active compounds read low 1.03 | locus YJL168C, strain set2, active compounds read low 1.03 | locus YJL187C, strain SWE1 (second series), active compounds read low 1.03 | locus YJL187C, strain SWE1, active compounds read low 1.03 | locus YJR043C, strain POL32, active compounds read low 1

— PubChem BioAssay AID1159580 (chemical genetic matrix, 2015)
